Results reported in PubChem BioAssay AID1159580 (chemical genetic matrix, 2015).
Out of some 5,500 compounds screened, about 2,000 (36%) were called active. Another 18% or so got no clear call; they are omitted. Cut-off read from the data, not from the text of the source: active = normalized growth mostly below about 0.91 (no sharp cut-off); inconclusive = no clear call, values can overlap the other calls; inactive = mostly above about 0.92. The list shows a part of the results.

Test: chemical genetic growth profiling, strain panel (AID 1159580);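 note: tested at 20 µM; growth read once vehicle control cultures reached saturation at 30 °C; 1 = growth at the plate median or of vehicle wells; lower values mean less growth of the strain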
Settings: S. cerevisiae deletion strains, growth OD
[1] = locus YAL040C, strain CLN3, stronger effect = lower value
[2] = locus YCL061C, strain MRC1 (second series), stronger effect = lower value
[3] = locus YDR363W, strain ESC2, stronger effect = lower value
[4] = locus YER002W, strain NOP16, stronger effect = lower value
[5] = locus YGR229C, strain SMI1, stronger effect = lower value
[6] = locus YNL153C, strain GIM3, stronger effect = lower value
[7] = locus YNL175C, strain NOP13, stronger effect = lower value
[8] = locus YNL197C, strain WHI3, stronger effect = lower value
[9] = locus YNL224C, strain SQS1, stronger effect = lower value
[10] = locus YOR083W, strain WHI5 (second series), stronger effect = lower value
[11] = locus YPL241C, strain CIN2, stronger effect = lower value

Measured: normalized growth

CCc1c(C(=O)OC)ncc2[nH]c3cc(OC)c(OC)cc3c12
inactive: [1] 0.994 | [2] 0.994 | locus YDR150W, strain NUM1, stronger effect = lower value 0.995 | [3] 1 | [4] 0.99 | [5] 1.05 | locus YJR075W, strain HOC1, stronger effect = lower value 0.99 | locus YMR307W, strain GAS1, stronger effect = lower value 1.01 | [6] 0.984 | [7] 0.998 | [8] 0.992 | [9] 1.02 | [10] 1 | [11] 0.999

NC(=O)CNCCC(c1ccccc1)c1ccccc1
inactive: [1] 0.962 | [2] 0.987 | [3] 0.965 | [4] 0.969 | locus YGR078C, strain PAC10, stronger effect = lower value 0.993 | [5] 0.895 | [6] 1.04 | [7] 0.993 | [8] 1.01 | [9] 0.991 | [10] 1.03 | [11] 0.984
